For some assays here: Entries with a potency or affinity are not part of this list. Calls of active or inactive are those of the source. How the calls were made is not given here.
target: Plasmodium falciparum protein kinase 6 (PK6, PF3D7_1337100) (UniProt Q8IDW1); test: PfPK6 kinase inhibitors, biochemical, TCAMS library (AID 1159586); details: recombinant PfPK6, Kinase-Glo ATP depletion luminescence
Sequence (Q8IDW1 1-305): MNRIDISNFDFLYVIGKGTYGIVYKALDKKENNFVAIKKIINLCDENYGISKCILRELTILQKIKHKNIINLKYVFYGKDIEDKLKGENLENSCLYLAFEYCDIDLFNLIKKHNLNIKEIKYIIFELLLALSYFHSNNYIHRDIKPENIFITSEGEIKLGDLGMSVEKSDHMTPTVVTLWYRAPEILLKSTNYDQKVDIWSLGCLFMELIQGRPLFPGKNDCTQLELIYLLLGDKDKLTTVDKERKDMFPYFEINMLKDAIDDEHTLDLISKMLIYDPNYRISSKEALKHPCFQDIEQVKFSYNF

outcome, inactive:
FC(F)(F)c1ccc2nc(-c3cccc(-c4ccc(CNCc5cnn(-c6ccccc6)n5)cc4)c3)[nH]c2c1, N=C(N)c1cc(Cl)cc(NC(=O)Nc2cc(Cl)cc(C(=N)N)c2)c1, COc1cccc(C=CC(=O)N(CCN)Cc2ccccc2)c1, Cn1nc(C(F)(F)F)c(-c2ccc(Br)cc2)c1NC(=O)Cc1ccccc1F, CN(C)CCCN1C(=O)c2[nH]nc(-c3ccc(Cl)cc3O)c2C1c1ccc(Cl)cc1 (stereo not given), COc1ccc2nc(-c3cc(-c4ccc(NC(=O)C(C)C)cc4)cnc3N)[nH]c2c1, COc1cc(NC(=O)c2nn(CCCN3CCC(N4CCCC4)CC3)cc2-c2ccc(Cl)c(Cl)c2)cc(OC)c1OC, O=C(Nc1ccccc1)Nc1cccc(-c2cc(CNCCc3ccccc3)sc2-c2ccncc2)c1, O=C(Nc1cccc(C(F)(F)F)c1)NC1CCN(c2ccnc3cc(Cl)ccc23)C1 (stereo not given), Cc1onc(-c2c(Cl)cccc2Cl)c1C(=O)NC1=NC(C)(C)ON1c1ccccc1, CCOc1ccccc1C(=O)Nc1cccc(-c2nc3ncccn3c2C)c1, CCOc1cc(C)c(C2CCN(CCCCNC(=O)c3ccc(NC(=O)c4ccc(Cl)cc4)cc3)CC2)cc1C, CC(C)Cn1cc(C2CCN(CCN3CCC(CNC(=O)c4ccc(NC(=O)c5cc(Cl)cc(Cl)c5)cc4)CC3)CC2)c2ccccc21, Fc1ccc2nc(-c3ccc(-c4ccc(CN5CCN(CCN6CCOCC6)CC5)cc4)s3)[nH]c2c1, COc1ccc(-c2nc(NC(=O)Cc3ccc4c(c3)OCCO4)sc2C)cc1, Nc1ccc(-c2cc(Cl)cc(Cl)c2)cc1-c1cc2ccccc2[nH]1, CC(CNc1ccnc(Nc2ccc3[nH]c(=O)[nH]c3c2)n1)c1ccccc1 (stereo not given), CCCCCCCN1CC[C@@H](CCCc2ccnc3ccc(OC)cc23)[C@@H](CNC)C1, NC1(C(=O)O)Cc2ccc(Cl)cc2C1 (stereo not given), COc1ccc(CN(C)Cc2ccc(NC(=O)c3cccc4c(=O)c5cccc(C)c5[nH]c34)cc2)cc1OC, Cc1ccc(-c2nc3ccc(C(=O)NC4CCN(Cc5ccccc5)CC4)cc3[nH]2)cc1, Cc1ccc(O)cc1Nc1ccnc2cc(-c3ccncc3)ccc12, O=S(=O)(Nc1cccc(CCN2CCC(N3CCCCC3)CC2)c1)c1cccc2cccnc12, O=C(NC(=O)c1ccccc1)NC1CCN(c2ccnc3cc(Cl)ccc23)C1 (stereo not given), Cc1c(Cl)cccc1S(=O)(=O)N1CCCCC(c2ccc(C(F)(F)F)cc2)=N1, CC1CCCN(C(=O)C(C)Nc2cc(Cl)ccc2N2CCOCC2)C1 (stereo not given), Cc1cc(N(C)C)nc(Nc2ccc(NC(=O)c3ccccc3Cl)cc2)n1, COc1cc(-c2nc(-c3ccccc3)c(-c3ccccc3)[nH]2)cc(OC)c1O, CCC(C)NC(=O)Nc1ccc(-c2cccc(-c3nc4c(C)cccc4[nH]3)c2)cc1 (stereo not given), N#Cc1cccc(CN2CCCN(Cc3cccc(C(=O)Nc4ccc(Cl)cc4)c3)CC2)c1, CC(CCNc1c2ccccc2nc2ccccc12)N1CCN(C)CC1 (stereo not given), CCN(CC)c1nc(N)c2c(N)nc3c(c2c1C#N)C(=O)CN3Cc1ccccc1, Cc1ccc(-c2cc(C(=O)Nc3ccc(S(=O)(=O)N4CCOCC4)cc3)[nH]n2)c(O)c1C, COc1ccc(Br)cc1/C=C/C(=O)Nc1ccc(C2CCN(C)CC2)cc1, CC(C)Cn1c(N)cc(=O)n(C)c1=O, CC1(C)N=C(N)N=C(N)N1OCCCO, O=C(/C=C/c1ccc(Cl)c(Cl)c1)NCCCCCN1CCCN(C(=O)Nc2ccc(C(F)(F)F)cc2)CC1, CCOC(=O)C(NC(=O)Cc1ccccc1)C(C)C (stereo not given), COc1cc(Nc2ncnc3cc(OC)c(OC)cc23)cc([N+](=O)[O-])c1, COc1cc2c(cc1OC)CN(c1cc(N)c3cc(OC)c(OC)cc3n1)CC2

target: Protein kinase 7 (PK7), Plasmodium falciparum 3D7 (PF3D7_0213400) (UniProt Q7YTF7); test: inhibition of Plasmodium PK7 catalytic activity – biochemical, TCAMS antimalarial set, Kinase-Glo luminescence (AID 1159587); details: recombinant PfPK7, Kinase-Glo ATP depletion luminescence
Sequence (Q7YTF7 1-343): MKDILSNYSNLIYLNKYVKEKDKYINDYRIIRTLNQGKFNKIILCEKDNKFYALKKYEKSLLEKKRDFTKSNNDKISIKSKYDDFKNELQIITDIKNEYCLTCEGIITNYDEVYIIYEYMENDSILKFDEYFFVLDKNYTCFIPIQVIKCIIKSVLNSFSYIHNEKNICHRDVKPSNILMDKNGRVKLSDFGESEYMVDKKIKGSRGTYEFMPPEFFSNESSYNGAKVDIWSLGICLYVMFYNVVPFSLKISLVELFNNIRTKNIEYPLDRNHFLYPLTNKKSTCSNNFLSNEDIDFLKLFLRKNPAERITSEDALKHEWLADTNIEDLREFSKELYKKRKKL

outcome, inactive:
FC(F)(F)c1ccc2nc(-c3cccc(-c4ccc(CNCc5cnn(-c6ccccc6)n5)cc4)c3)[nH]c2c1, N=C(N)c1cc(Cl)cc(NC(=O)Nc2cc(Cl)cc(C(=N)N)c2)c1, COc1cccc(C=CC(=O)N(CCN)Cc2ccccc2)c1, Cn1nc(C(F)(F)F)c(-c2ccc(Br)cc2)c1NC(=O)Cc1ccccc1F, CN(C)CCCN1C(=O)c2[nH]nc(-c3ccc(Cl)cc3O)c2C1c1ccc(Cl)cc1 (stereo not given), COc1ccc2nc(-c3cc(-c4ccc(NC(=O)C(C)C)cc4)cnc3N)[nH]c2c1, COc1cc(NC(=O)c2nn(CCCN3CCC(N4CCCC4)CC3)cc2-c2ccc(Cl)c(Cl)c2)cc(OC)c1OC, O=C(Nc1ccccc1)Nc1cccc(-c2cc(CNCCc3ccccc3)sc2-c2ccncc2)c1, O=C(Nc1cccc(C(F)(F)F)c1)NC1CCN(c2ccnc3cc(Cl)ccc23)C1 (stereo not given), Cc1onc(-c2c(Cl)cccc2Cl)c1C(=O)NC1=NC(C)(C)ON1c1ccccc1, CCOc1ccccc1C(=O)Nc1cccc(-c2nc3ncccn3c2C)c1, CCOc1cc(C)c(C2CCN(CCCCNC(=O)c3ccc(NC(=O)c4ccc(Cl)cc4)cc3)CC2)cc1C, CC(C)Cn1cc(C2CCN(CCN3CCC(CNC(=O)c4ccc(NC(=O)c5cc(Cl)cc(Cl)c5)cc4)CC3)CC2)c2ccccc21, Fc1ccc2nc(-c3ccc(-c4ccc(CN5CCN(CCN6CCOCC6)CC5)cc4)s3)[nH]c2c1, COc1ccc(-c2nc(NC(=O)Cc3ccc4c(c3)OCCO4)sc2C)cc1, Nc1ccc(-c2cc(Cl)cc(Cl)c2)cc1-c1cc2ccccc2[nH]1, CC(CNc1ccnc(Nc2ccc3[nH]c(=O)[nH]c3c2)n1)c1ccccc1 (stereo not given), CCCCCCCN1CC[C@@H](CCCc2ccnc3ccc(OC)cc23)[C@@H](CNC)C1, NC1(C(=O)O)Cc2ccc(Cl)cc2C1 (stereo not given), COc1ccc(CN(C)Cc2ccc(NC(=O)c3cccc4c(=O)c5cccc(C)c5[nH]c34)cc2)cc1OC, Cc1ccc(-c2nc3ccc(C(=O)NC4CCN(Cc5ccccc5)CC4)cc3[nH]2)cc1, Cc1ccc(O)cc1Nc1ccnc2cc(-c3ccncc3)ccc12, O=S(=O)(Nc1cccc(CCN2CCC(N3CCCCC3)CC2)c1)c1cccc2cccnc12, O=C(NC(=O)c1ccccc1)NC1CCN(c2ccnc3cc(Cl)ccc23)C1 (stereo not given), Cc1c(Cl)cccc1S(=O)(=O)N1CCCCC(c2ccc(C(F)(F)F)cc2)=N1, CC1CCCN(C(=O)C(C)Nc2cc(Cl)ccc2N2CCOCC2)C1 (stereo not given), Cc1cc(N(C)C)nc(Nc2ccc(NC(=O)c3ccccc3Cl)cc2)n1, COc1cc(-c2nc(-c3ccccc3)c(-c3ccccc3)[nH]2)cc(OC)c1O, CCC(C)NC(=O)Nc1ccc(-c2cccc(-c3nc4c(C)cccc4[nH]3)c2)cc1 (stereo not given), N#Cc1cccc(CN2CCCN(Cc3cccc(C(=O)Nc4ccc(Cl)cc4)c3)CC2)c1, CC(CCNc1c2ccccc2nc2ccccc12)N1CCN(C)CC1 (stereo not given), CCN(CC)c1nc(N)c2c(N)nc3c(c2c1C#N)C(=O)CN3Cc1ccccc1, Cc1ccc(-c2cc(C(=O)Nc3ccc(S(=O)(=O)N4CCOCC4)cc3)[nH]n2)c(O)c1C, COc1ccc(Br)cc1/C=C/C(=O)Nc1ccc(C2CCN(C)CC2)cc1, CC(C)Cn1c(N)cc(=O)n(C)c1=O, CC1(C)N=C(N)N=C(N)N1OCCCO, O=C(/C=C/c1ccc(Cl)c(Cl)c1)NCCCCCN1CCCN(C(=O)Nc2ccc(C(F)(F)F)cc2)CC1, CCOC(=O)C(NC(=O)Cc1ccccc1)C(C)C (stereo not given), COc1cc(Nc2ncnc3cc(OC)c(OC)cc23)cc([N+](=O)[O-])c1, COc1cc2c(cc1OC)CN(c1cc(N)c3cc(OC)c(OC)cc3n1)CC2
